# Bioassay records from PubChem BioAssay.
# M1 ag: activates the M1 muscarinic receptor; CHO-M1 cells, Fluo-4 calcium fluorescence, agonist mode; active compounds read high; B-score at 10 µM; 3% of 64,000 active; AID 626;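 active = fluorescence rise, raw or as B-score row- and column-corrected plate score, outside the 99.7% band of its plate's samples, either direction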
# M1 antagonist: M1 muscarinic receptor (rat) antagonism | CHO-M1 cells, Fluo-4 calcium, ACh EC80 antagonist mode; active compounds read low | B-score at 10 µM | 3.4% of 64,000 active;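 active = calcium fluorescence response, raw or row-and-column corrected B-score, differing from the plate sample mean either way at a set confidence level, mostly lower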
# PTK2B oligo ant: antagonists of human Pyk2 oligomerization | Q14289 | Q293 cells, Pyk2 FERM NanoBiT luminescence; active compounds read low | z-score (the deposit names both 25 µM and 10 µM) | 0.83% of 99,000 active | AID 1347419;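 active = Z-score of -3 or lower, scaled per plate to the spread of control and sample wells; inactive = z-score above -3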;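 note: negative z-score means lost luminescence so less FERM oligomerization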
# Target sequence (Q14289 whole entry, looked up): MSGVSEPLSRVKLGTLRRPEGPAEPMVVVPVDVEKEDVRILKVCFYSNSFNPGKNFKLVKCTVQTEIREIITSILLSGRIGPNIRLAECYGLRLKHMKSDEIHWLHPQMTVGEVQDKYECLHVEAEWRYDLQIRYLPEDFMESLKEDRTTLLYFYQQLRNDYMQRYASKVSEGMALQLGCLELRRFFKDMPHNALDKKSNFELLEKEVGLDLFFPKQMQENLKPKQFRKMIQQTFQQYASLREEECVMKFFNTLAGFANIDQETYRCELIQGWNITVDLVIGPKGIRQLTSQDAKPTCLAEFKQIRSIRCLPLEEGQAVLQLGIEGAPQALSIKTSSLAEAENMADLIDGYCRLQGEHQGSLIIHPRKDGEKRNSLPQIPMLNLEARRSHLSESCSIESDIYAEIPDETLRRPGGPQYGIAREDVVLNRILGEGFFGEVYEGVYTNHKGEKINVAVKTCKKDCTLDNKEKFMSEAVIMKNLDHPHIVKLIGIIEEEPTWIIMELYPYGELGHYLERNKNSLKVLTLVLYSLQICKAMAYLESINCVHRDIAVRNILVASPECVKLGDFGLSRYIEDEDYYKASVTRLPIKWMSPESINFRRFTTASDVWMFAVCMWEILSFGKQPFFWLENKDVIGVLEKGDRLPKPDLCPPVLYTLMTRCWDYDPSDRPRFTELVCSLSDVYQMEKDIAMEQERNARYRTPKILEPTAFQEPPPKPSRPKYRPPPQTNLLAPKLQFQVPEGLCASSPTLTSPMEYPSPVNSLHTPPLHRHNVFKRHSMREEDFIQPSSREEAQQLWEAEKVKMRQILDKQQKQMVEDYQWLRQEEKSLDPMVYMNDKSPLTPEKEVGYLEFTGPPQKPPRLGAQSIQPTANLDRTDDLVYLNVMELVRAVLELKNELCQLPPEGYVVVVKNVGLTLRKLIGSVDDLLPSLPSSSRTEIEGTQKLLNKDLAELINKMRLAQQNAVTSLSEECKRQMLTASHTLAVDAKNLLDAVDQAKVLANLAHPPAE
# Cav32 inh: human Cav3.2 channel inhibition, primary screen; Cav3.2-expressing cells, Fluo-4 calcium fluorescence FDSS; active compounds read low; 4% of 100,000 active; AID 449739; B-score at 10 µM;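 active = single-dose well whose peak fluorescence ratio is a statistical outlier from its plate by either plate-standardised score or position-corrected B-score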
# * = called active by the depositor; . = not tested or not shown. Shown are actives, neighbours in structure and some others; about 7.1% of the full set was active somewhere.
SMILES,M1 ag,M1 antagonist,PTK2B oligo ant,Cav32 inh
CCC(CC)NC(=O)COC(=O)c1ccc(NS(=O)(=O)c2ccc3c(c2)OCCO3)cc1,.,.,0.3,.
CCc1sc(N(C(=O)Cc2ccccc2)c2ccc(F)cc2)nc1-c1ccccc1,.,.,-0.17,-5.3*
CS(=O)(=O)n1nc(C(=O)N2CCOCC2)nc1N,-0.11,-0.18,.,.
C=CCc1c(C)nc(SC)nc1Nc1ccc(C(=O)O)cc1,0.19,0.25,-0.51,0.52
COc1ccc(Cc2nc(C(=O)NCc3ccccc3OC)cs2)cc1,.,.,-1.2,-6.7*
COc1ccc(S(=O)(=O)N(CCc2ccccc2)CC(=O)O)cc1C,.,.,0.67,0.35
Cc1ccc(S(=O)(=O)c2nc(Nc3nccs3)sc2Cl)cc1,-0.077,0.39,-3.1*,-0.3
COc1ccccc1CN(Cc1nc2ccccc2c(=O)[nH]1)S(=O)(=O)c1ccc2ccccc2c1,.,.,-3*,1.2
O=C(CSc1ccc(-c2ccc(Cl)cc2)nn1)Nc1ccc2c(c1)OCCO2,.,.,-0.26,.
COc1ccc(NC(=O)c2ccc(CN3CCN(c4ccccc4)CC3)cc2)cc1,-0.42,-0.46,1.3,0.56
CCN(CC)c1ccc(C2C(C(C)=O)C(=O)CC(C)(O)C2C(C)=O)cc1 (centres undefined),.,.,-0.15,-1.1
C=CCn1c(NC(=O)c2ccccc2)c(C#N)c2nc3ccccc3nc21,21*,-0.7,.,.
O=C(NCCC1=CCCCC1)c1ccc(Cl)c(S(=O)(=O)Nc2ccccc2)c1,.,.,-2,-2.3
O=C(CSc1nnc(-c2ccccc2Cl)o1)N1CCCCC1,1.4,-0.66,.,-4.2*
Cc1ccc(Nc2nc(N)nc(CN3CCN(c4ccccc4F)CC3)n2)cc1,.,.,-0.87,-5.3*
CC(C)C(=O)Nc1ccc(-c2csc(-c3ccccc3)n2)cc1,.,.,0.03,0.51
CCOC(=O)c1ccc(NC(=O)COc2cc(=O)n(CC)c3ccccc23)cc1,.,.,.,0.69
O=C(C(Cc1ccccc1)n1cccc1)N1CCc2ccccc21 (centres undefined),1.3,0.056,.,-6.2*
CCOC(=O)CN1C=C(c2ccc3ccccc3n2)C(C[N+](=O)[O-])c2ccccc21 (centres undefined),.,.,-0.47,-4.9*
Cc1cccc(Cc2cnc(NC(=O)c3ccc(C)o3)s2)c1,.,.,-0.42,-6*
CCN(CC)S(=O)(=O)c1cccc(C(=O)N[C@H](C(=O)OCC(=O)Nc2ccccc2)C(C)C)c1,.,.,-1.1,-9.2*
CCc1ccc(C(=O)COC(=O)C(Cc2ccccc2)NC(=O)c2ccc(Cl)cc2)cc1 (centres undefined),.,.,0,-4.8*
Cc1cc(OCC(=O)Nc2ccc(F)c(F)c2)nc(C(C)C)n1,.,.,0.81,0.56
CCOC(=O)CSc1nc2ccccc2n1CC(=O)N(C(C)C)C(C)C,-1.2,-0.032,0.14,1.2
O=C(COc1cccc2ccccc12)N1c2ccccc2CCc2ccccc21,.,.,-0.52,-6.6*
SMILES,M1 ag,M1 antagonist,PTK2B oligo ant,Cav32 inh
Cc1cccc(NC(=O)Cn2nnc(-c3ccc(CN4CCCC4)cc3)n2)c1C,-0.54,0.71,0.32,-2.6
Cc1cccc2cc(CN(Cc3ccco3)C(=O)Nc3cccc(C#N)c3)c(Cl)nc12,.,.,-1.4,-4.5*
O=C(CN(Cc1ccccc1)S(=O)(=O)c1ccccc1)N/N=C/c1ccc2c(c1)OCO2,.,.,-2.6,-4.2*
CCN(CC)c1ccc(C2NCC(c3ccc([N+](=O)[O-])cc3)O2)cc1 (centres undefined),.,.,-3.2*,1.9
O=C(CCC(=O)N1CCc2ccccc21)N1CCc2ccccc21,-0.19,-0.52,.,.
COc1ccc(-c2cc(-c3cc(OC)ccc3O)[nH]n2)cc1,.,.,-2.1,-4.5*
CC(C)n1c(C(=O)OCC(=O)NCc2ccc3c(c2)OCO3)cc2sccc21,4.4,-0.78,-1.4,-3.3*
COc1ccc(Cn2c(=O)[nH]c3cc(C(=O)N4CCN(Cc5ccccc5)CC4)ccc3c2=O)cc1,-0.51,-0.16,-1.2,-7.5*
COc1cccc(NC(=O)c2ccc(CN3CCN(c4ccccc4)CC3)cc2)c1,-0.044,-1.8,-0.39,-5.4*
c1ccc(-c2ccccc2-c2nc(-c3cccnc3)no2)cc1,1,0.49,-2.1,-5*
COc1ccc(-n2c(Cc3cccn3C)nnc2SCC(=O)Nc2ccccc2OC)cc1,-0.4,0.65,.,-2.7*
CCOC(=O)[C@@H]1[C@H]2COc3ccccc3[C@@H]2N2C(=O)N(c3ccc(F)cc3)C(=O)[C@]12C,.,.,.,0.24
Cc1ccc(C(=O)NCCSc2ccc(Cl)cc2)cc1[N+](=O)[O-],.,.,-0.25,-5.8*
Cc1cccc(CN2[C@@H](CC(C)C)COCCS2(=O)=O)c1,.,.,.,-0.053
Cc1cc(C(=O)COC(=O)C2=NNC(=O)CC2)c(C)n1-c1cccc(C(F)(F)F)c1,.,.,0.28,0.23
CC(=O)Nc1ccc(S(=O)(=O)n2nc(C)cc2C)cc1,0.016,0.55,1.3,-0.024
Cc1nnc2sc(SCC(=O)Nc3nccs3)nn2c1=O,.,.,0.39,.
CCOc1ccc(NS(=O)(=O)c2ccc(SC)cc2)cc1,-0.96,-0.68,-0.91,-5.9*
CNC(=O)C1CC(=O)N(c2ccc(C)cc2)C1 (centres undefined),0.19,0.54,0.85,-3.8*
CC1=C(C(=O)Nc2ccc([N+](=O)[O-])cc2)C(c2cccc(C(F)(F)F)c2)NC(=S)N1c1ccccc1 (centres undefined),.,.,-0.06,-6.7*
CC(C)c1ccc(NC(=S)NCc2cccs2)cc1,.,.,0.59,-6.3*
Nc1nc(CN2CCCCC2)cs1,-0.2,0.8,0.67,0.3
O=C(CSc1nnc(C2CC2)n1-c1ccccc1)Nc1ccc(N2CCOCC2)cc1,.,.,-1.2,0.74
CCCCC(c1nnnn1CC1CCCO1)N1CCN(c2cc(Cl)ccc2C)CC1 (centres undefined),0.25,0.35,-1.9,-5.3*
CCN(CC)S(=O)(=O)c1cccc(-c2nnc(SCC(=O)c3cc(C)n(C4CC4)c3C)o2)c1,3.2*,-0.61,1.6,0.87
SMILES,M1 ag,M1 antagonist,PTK2B oligo ant,Cav32 inh
Cc1nn(C(C)(C)C)c(OC(=O)c2ccc3c(c2)OCO3)c1Sc1ccccc1,.,.,-0.92,-4.9*
Cc1ccc(-c2nc3ccc(C(=O)O)cc3nc2-c2ccc(C)cc2)cc1,.,.,-3.3*,-1.7
Nc1ccccc1C(=O)N(Cc1ccccc1)Cc1ccccc1,.,.,-1.2,-5.8*
CCOC(=O)Cc1c(C)nc2cc(-c3ccc(C(C)(C)C)cc3)[nH]n2c1=O,.,.,1,0.029
CCn1c(CNc2cccc(Cl)c2)nnc1SCc1ccccc1,-0.25,-0.66,-0.68,-1.1
CN(C)S(=O)(=O)c1ccc(N2CCCC2)c(C(=O)Nc2nc(-c3cc(F)ccc3F)cs2)c1,.,.,-0.2,.
CC(C)=CC1C=C(C)C(C)C2C(=O)NNC(=O)C12 (centres undefined),.,.,0.21,-0.0097
O=[N+]([O-])c1ccc(C2CCCC/C2=N/OCc2ccc(F)cc2)c([N+](=O)[O-])c1 (centres undefined),.,.,-0.02,-5.4*
O=C(Nc1ccc(N2CCCCC2)cc1)c1cccnc1Cl,.,.,0.49,0.15
Clc1ccc(CSc2nccn2Cc2ccccc2)cc1,.,.,-2,-5*
Cc1ccc(C(c2nnnn2C2CCCC2)N2CCN(c3nc4ccccc4s3)CC2)cc1 (centres undefined),.,.,-2.7,-8.1*
